Compound activity as filed in PubChem BioAssay.
Pf Dd2 growth: P. falciparum Dd2 growth inhibitors, primary screen, SYBR Green fluorescence, single dose replicates | 72 h; hits give low values | activity change, % at 10 µM | hit rate 2.3% among 94,000 | AID 1159554, 2015; in the data active means activity change below about -80%; inconclusive means no clear call, values can overlap the other calls
T cruzi growth-1: T. cruzi intracellular proliferation inhibitors, primary screen, cell-based, beta-gal Tulahuen parasites, NIH3T3 host, luminescence. T. cruzi beta-gal in NIH3T3, GalScreen luminescence, 90 h. inhibition, % at 8.34 µM. hit rate 5.9% among 77,000;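 active means mean inhibition above about 93%, with at least 55% of replicates each passing it, limit read from the data, passing the limit was not always enough; inconclusive means only one of those two conditions holds; inactive means neither condition holds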
C diff HTS: C. difficile growth inhibitors, primary screen, HTS. Clostridium difficile clinical isolate growth, OD600, 24 h; hits give low values. growth activity, negative = inhibition, % at 16 µg/mL (by protocol). hit rate 0.25% among 86,000. AID 1259249, 2017;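 active means mean growth activity at or below -80% and every replicate also at or below -80%; inconclusive means mean at or below -80% but some replicate above -80%; inactive means mean growth activity above -80%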;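 further: 0% = DMSO wells and -100% = levofloxacin 16 µg/mL wells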
T cruzi growth-2: T. cruzi intracellular proliferation inhibitors, confirmation, cell-based, NIH3T3 host, beta-gal parasite, luminescence, cherry-pick; AID 651739, 2012; inhibition, % at 8.35 µM; T. cruzi beta-gal in NIH3T3, GalScreen luminescence, 90 h; hit rate 72% among 5,600; shares compounds with T cruzi growth-1;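 active means mean replicate inhibition above about 95% and at least 55% of replicates individually reaching it, limit read from the data; inconclusive means only one of the two criteria is met; inactive means neither criterion is met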
T cruzi growth-3: inhibitors of intracellular T. cruzi replication, confirmation, NIH3T3 host cells, beta-gal parasites, cherry-pick, set 2; shares compounds with T cruzi growth-1; T. cruzi beta-gal in NIH3T3, GalScreen luminescence, 90 h; inhibition, % at 2.09 µM; hit rate 21% among 5,600; AID 651740, 2012;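 active means mean inhibition above about 95%, with at least 55% of replicates also reaching it, limit read from the data; inconclusive means meets just one of the two conditions; inactive means meets neither condition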;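 further: plate controls were neutral control median for no effect and positive control median for full effect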
3T3 cytotox: cytotoxicity in mouse NIH/3T3 fibroblasts, confirmation, cytotoxicity control for T. cruzi proliferation inhibitor project, cell-based, cherry-pick, single point. shares compounds with T cruzi growth-1. NIH/3T3 viability, CellTiter-Glo ATP luminescence, 90 h. cytotoxicity (signal decrease), % at 8.35 µM. hit rate 14% among 5,600. AID 651742, 2012;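 active means mean signal decrease across replicates above about 35% based on untreated-well scatter, with enough replicates individually passing, limit read from the data; inconclusive means no rule stated though some were filed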;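 further: 0% = median of neutral control wells and 100% = median of positive control wells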
3T3 cytotox 2: NIH/3T3 fibroblast cytotoxicity, confirmation, cytotoxicity control, cell-based, cherry-pick, single point, set 2; shares compounds with T cruzi growth-1; NIH/3T3 viability, CellTiter-Glo ATP luminescence, 90 h; AID 651744, 2012; inhibition, % at 24.9 µM; hit rate 56% among 5,600;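 active means mean loss of cell viability signal at or above a set limit, and enough replicates individually reaching it; inconclusive means meets only the mean limit or only the replicate share; inactive means meets neither condition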;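 further: 0% = median of neutral control wells and 100% = median of positive control wells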
Starred values were filed as active, the others as inactive. The list is not random: actives were taken first. Their share in the collection is about 6.7%.

Results for C[C@H]1CN([C@@H](C)CO)S(=O)(=O)c2ccc(C3=CCCCC3)cc2O[C@H]1CN(C)C(=O)c1ccc(F)cc1 ?
Pf Dd2 growth: -63; T cruzi growth-1: 111; C diff HTS: 4

How did C[C@H](CO)N1C[C@H](C)[C@H](CN(C)CC2CC2)Oc2cc(C#Cc3ccccn3)ccc2S1(=O)=O do in these assays?
Pf Dd2 growth: -45; T cruzi growth-1: 21; C diff HTS: -6

Results for CN1c2ccc(-c3cccc(C#N)c3)cc2[C@@H]2[C@@H](CCN2C(=O)Nc2cc(F)ccc2F)[C@@H]1CO ?
Pf Dd2 growth: -23; T cruzi growth-1: inconclusive; C diff HTS: 6; T cruzi growth-2: 100*; T cruzi growth-3: 93; 3T3 cytotox: 22; 3T3 cytotox 2: 13

Results for C[C@@H]1CN([C@@H](C)CO)C(=O)Cc2cc(NS(=O)(=O)c3ccccc3)ccc2O[C@@H]1CN(C)Cc1ccc(C(=O)O)cc1 ?
Pf Dd2 growth: 17; T cruzi growth-1: 5; C diff HTS: -6

What do the screens show for `CO[C@H]1CN(C)C(=O)c2ccc(NC(=O)C3CCOCC3)cc2OC[C@H](C)N(Cc2cccnc2)C[C@@H]1C`?
Pf Dd2 growth: 18; C diff HTS: 11

Results for O=C(C[C@H]1C=C[C@H](NC(=O)Nc2ccc(C(F)(F)F)cc2)[C@H](CO)O1)NCc1cc(F)cc(F)c1 ?
Pf Dd2 growth: -1; T cruzi growth-1: -8; C diff HTS: 4

What do the screens show for `CCN1[C@@H]2c3ccc(C4=CCCCC4)c(=O)n3C[C@@H]2[C@@H](CO)[C@@H]1C(=O)NC1Cc2ccccc2C1`?
Pf Dd2 growth: -17; T cruzi growth-1: 105*; C diff HTS: 17; T cruzi growth-2: 106*; T cruzi growth-3: 25; 3T3 cytotox: 18; 3T3 cytotox 2: 41*

Results for C[C@@H]1CN([C@@H](C)CO)C(=O)c2cc(C#CCN(C)C)cnc2O[C@H]1CN(C)Cc1ccc(C(=O)O)cc1 ?
Pf Dd2 growth: 5; T cruzi growth-1: -34; C diff HTS: -1

Results for N#C[C@H]1[C@H](c2ccc(C#CC3CC3)cc2)[C@@H](CO)N1S(=O)(=O)c1ccccc1 ?
Pf Dd2 growth: -58; T cruzi growth-1: 97*; C diff HTS: 4; T cruzi growth-2: 100*; T cruzi growth-3: 103*; 3T3 cytotox: 3; 3T3 cytotox 2: 13

Results for CCCNC(=O)N1[C@@H](C#N)[C@H](c2ccc(C3=CCCCC3)cc2)[C@@H]1CO ?
Pf Dd2 growth: -67; T cruzi growth-1: 103*; C diff HTS: -22; T cruzi growth-2: 98*; T cruzi growth-3: 107*; 3T3 cytotox: 21; 3T3 cytotox 2: 33*

What do the screens show for `CNC[C@H]1OCCCC[C@H](C)Oc2ccc(NS(=O)(=O)c3ccc(C)cc3)cc2C(=O)N([C@H](C)CO)C[C@@H]1C`?
Pf Dd2 growth: 39; T cruzi growth-1: 63; C diff HTS: -1

How did CC(C)NC(=O)Nc1ccc2c(c1)C(=O)N([C@H](C)CO)C[C@@H](C)[C@@H](CN(C)Cc1ccccc1)OCCCC[C@@H](C)O2 do in these assays?
Pf Dd2 growth: 31; T cruzi growth-1: 36; C diff HTS: 4

What do the screens show for `COCC#Cc1ccc(CC[C@H]2O[C@H]3CC[C@@H](CO)O[C@H]3C[C@@H]2n2cc(C(C)(C)O)nn2)cc1`?
Pf Dd2 growth: -40; C diff HTS: 4

What do the screens show for `CC(C)C#Cc1ccc2c(c1)O[C@@H](CN(C)Cc1ccncc1)[C@H](C)CN([C@H](C)CO)S2(=O)=O`?
Pf Dd2 growth: -71; T cruzi growth-1: 119*; C diff HTS: 19; T cruzi growth-2: 106*; T cruzi growth-3: 102*; 3T3 cytotox: 63*; 3T3 cytotox 2: 104*

How did CC(C)NC(=O)N(C)C[C@H]1Oc2ccc(NC(=O)NC3CCCCC3)cc2C(=O)N([C@@H](C)CO)C[C@@H]1C do in these assays?
Pf Dd2 growth: 13; T cruzi growth-1: -23; C diff HTS: 0

Results for O=C(Nc1ccccc1)N1CCCCN2[C@H](CO)[C@H](c3ccc(-c4ccccc4F)cc3)[C@H]2C1 ?
Pf Dd2 growth: -33; T cruzi growth-1: 95; C diff HTS: 60

Results for CN1c2ccc(-c3cccc(C#N)c3)cc2[C@H]2[C@H](CCN2C(=O)C2CCC2)[C@@H]1CO ?
Pf Dd2 growth: -25; T cruzi growth-1: 3; C diff HTS: -6

What do the screens show for `O=C(Nc1ccc(-c2ccccc2)cc1)[C@@H]1[C@@H](CO)[C@@H]2Cn3c(cccc3=O)[C@@H]2N1CC1CCCCC1`?
Pf Dd2 growth: -82*; T cruzi growth-1: inconclusive; C diff HTS: 1; T cruzi growth-2: inconclusive; T cruzi growth-3: 105*; 3T3 cytotox: -9; 3T3 cytotox 2: 104*

How did C[C@@H]1CN([C@@H](C)CO)C(=O)c2cccc(N(C)C)c2O[C@H]1CN(C)Cc1ccc(C(F)(F)F)cc1 do in these assays?
Pf Dd2 growth: 1; T cruzi growth-1: 43; C diff HTS: -3

How did C[C@@H]1CN([C@@H](C)CO)C(=O)Cc2cc(NC(=O)CCCCCC(=O)Nc3ccccc3N)ccc2O[C@H]1CN(C)Cc1ccccc1 do in these assays?
Pf Dd2 growth: -74; T cruzi growth-1: 82; C diff HTS: -13

What do the screens show for `CCCNC(=O)C[C@@H]1CC[C@@H]2[C@H](COc3ccc(NS(=O)(=O)c4ccccc4C)cc3C(=O)N2C)O1`?
Pf Dd2 growth: 0; T cruzi growth-1: 35; C diff HTS: 13

Results for COc1ccc(S(=O)(=O)N(C)C[C@@H]2OCCCC[C@@H](C)Oc3ccc(NS(=O)(=O)c4ccccc4)cc3C(=O)N([C@H](C)CO)C[C@H]2C)cc1 ?
T cruzi growth-1: 106*; C diff HTS: -14; T cruzi growth-2: 109*; T cruzi growth-3: 55; 3T3 cytotox: 7; 3T3 cytotox 2: 4

What do the screens show for `CC(C)NC(=O)N1[C@H](CO)[C@@H](c2ccc(C#CC3CCCCC3)cc2)[C@@H]1C#N`?
Pf Dd2 growth: -49; T cruzi growth-1: 99*; C diff HTS: -4; T cruzi growth-2: 94; T cruzi growth-3: 105*; 3T3 cytotox: -20; 3T3 cytotox 2: 105*
